We go through four compounds from PubChem BioAssay AID1508601 (ICCB-Longwood Screening Facility, Harvard Medical School, 2020).

Values joined by “and” are separate entries in the source; they are usually repeats but may differ in a detail not shown here. Equal values may be shown once. The whole screen tested about 5,700 compounds, of which about 85 (1%) were called active. Cut-off read from the data, not from the text of the source: active = p53-positive nuclei above about 36% (passing the limit was not always enough); inactive = the rest. Only a selection was taken, and actives are over-represented in it overall.

Test [1] is described as follows: p53 stabilisation in HPV-positive human cells, imaging, p53-positive nuclei imaging, 24 h, 48 h (AID 1508601). The note with it: 24/48 h.
For test [2], the target named is Cellular tumor antigen p53 (Homo sapiens) (UniProt P04637). The description is as above. Particulars: 24/48 h, stronger effect = higher value.
[3] abbreviates: measured here: cell number at 24 h, Library stock concentration: 80 uM.
The mark [4] stands for this setting: measured here: cell number at 24 h, Library stock concentration: 400 uM.
Where [5] appears, read: measured here: cell number at 24 h, Library stock concentration: 2 mM.
Where [6] appears, read: measured here: cell number at 24 h, Library stock concentration: 10 mM.
The mark [7] stands for this setting: measured here: cell number at 48 h, Library stock concentration: 80 uM.
[8] abbreviates: measured here: cell number at 48 h, Library stock concentration: 400 uM.
Where [9] appears, read: measured here: cell number at 48 h, Library stock concentration: 2 mM.
The mark [10] stands for this setting: measured here: cell number at 48 h, Library stock concentration: 10 mM.
The mark [11] stands for this setting: Library stock concentration: 80 uM.
Where [12] appears, read: Library stock concentration: 400 uM.
[13] abbreviates: Library stock concentration: 2 mM.
[14] abbreviates: Library stock concentration: 10 mM.
Setting [15] is: measured here: p53 positive nuclei at 24 h, Library stock concentration: 80 uM.
[16] abbreviates: measured here: p53 positive nuclei at 24 h, Library stock concentration: 400 uM.
Where [17] appears, read: measured here: p53 positive nuclei at 24 h, Library stock concentration: 2 mM.
Setting [18] is: measured here: p53 positive nuclei at 24 h, Library stock concentration: 10 mM.
Where [19] appears, read: measured here: cell number at 24 h, concentration not given here.
Setting [20] is: measured here: cell number at 48 h, concentration not given here.
[21] abbreviates: measured here: p53 positive nuclei at 24 h, concentration not given here.

Sequence of Cellular tumor antigen p53 (Homo sapiens) (P04637 whole entry, looked up): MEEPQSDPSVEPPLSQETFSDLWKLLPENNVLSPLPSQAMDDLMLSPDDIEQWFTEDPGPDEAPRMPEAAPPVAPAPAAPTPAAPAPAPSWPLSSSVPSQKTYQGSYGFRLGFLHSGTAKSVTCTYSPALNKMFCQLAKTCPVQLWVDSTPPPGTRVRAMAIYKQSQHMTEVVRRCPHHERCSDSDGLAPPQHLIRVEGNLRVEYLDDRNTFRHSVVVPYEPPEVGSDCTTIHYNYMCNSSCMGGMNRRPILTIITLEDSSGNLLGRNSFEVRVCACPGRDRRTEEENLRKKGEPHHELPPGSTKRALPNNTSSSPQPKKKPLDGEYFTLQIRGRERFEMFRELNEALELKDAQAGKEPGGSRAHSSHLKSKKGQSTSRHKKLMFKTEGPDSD

In the case of `c1cc(NCCc2c[nH]c3ccccc23)cc(Nc2ccncc2)c1`, the nuclei count, normalised came to 103% in test [1] (setting [3]); 107% in test [1] (setting [4]); 107% in test [1] (setting [5]); 91.3% in test [1] (setting [6]); 101% in test [1] (setting [7]); 107% in test [1] (setting [8]). The nuclei count, normalised was found to be 108% in test [1] (setting [9]) and 77.6% in test [1] (setting [10]). Further, the p53-positive nuclei, normalised was -0.0385% (inactive) in test [2] (setting [11]); -0.0904% (inactive) in test [2] (setting [12]); -0.152% (inactive) in test [2] (setting [13]); -0.0614% (inactive) in test [2] (setting [14]); -0.148% in test [2] (setting [15]); -0.0802% in test [2] (setting [16]). Besides, the p53-positive nuclei, normalised in test [2] (setting [17]) is 0.142%; in test [2] (setting [18]) it was -0.0614%.
As for `COc1ccc(CN2CCN(c3nccc(-c4c(C)nn(C)c4C)n3)CC2=O)cc1`, the nuclei count, normalised worked out at 101% in test [1] (setting [19]) and 105% in test [1] (setting [20]). Also, the p53-positive nuclei, normalised in test [2] (concentration not given here) is -0.125% (inactive); in test [2] (setting [21]) it was -0.147%.
As to `CN(C)CCC(CSc1ccccc1)Nc1ccc(S(=O)(=O)NC(=O)c2ccc(N3CCN(Cc4ccccc4-c4ccc(Cl)cc4)CC3)cc2)cc1[N+](=O)[O-]` (stereo not given), the nuclei count, normalised in test [1] (measured here: cell number at 24 h, Library stock concentration: 500 nM) is 120%; in test [1] (measured here: cell number at 24 h, Library stock concentration: 1.5 uM), 122%; in test [1] (measured here: cell number at 24 h, Library stock concentration: 4.6 uM) it was 117%; in test [1] (measured here: cell number at 24 h, Library stock concentration: 13.7 uM), 121%; in test [1] (measured here: cell number at 24 h, Library stock concentration: 41 uM), 117%; in test [1] (setting [3]), 111% and 86.3%. Moreover, the nuclei count, normalised in test [1] (measured here: cell number at 24 h, Library stock concentration: 123 uM) was 117%; in test [1] (measured here: cell number at 24 h, Library stock concentration: 370 uM), 117%; in test [1] (setting [4]), 109% and 85.3%; in test [1] (measured here: cell number at 24 h, Library stock concentration: 1.111 mM), 113%; in test [1] (setting [5]) it was 113% and 92.5%; in test [1] (measured here: cell number at 24 h, Library stock concentration: 3.33 mM), 105%. Besides, the nuclei count, normalised in test [1] (measured here: cell number at 24 h, Library stock concentration: 3.333 mM) is 127%; in test [1] (setting [6]), 111% and 80.6% and 116%; in test [1] (measured here: cell number at 48 h, Library stock concentration: 500 nM) it was 112%; in test [1] (measured here: cell number at 48 h, Library stock concentration: 1.5 uM) it was 111%; in test [1] (measured here: cell number at 48 h, Library stock concentration: 4.6 uM), 112%; in test [1] (measured here: cell number at 48 h, Library stock concentration: 13.7 uM), 117%. Further, the nuclei count, normalised in test [1] (measured here: cell number at 48 h, Library stock concentration: 41 uM) is 114%; in test [1] (setting [7]), 99.7% and 87.7%; in test [1] (measured here: cell number at 48 h, Library stock concentration: 123 uM) it was 112%; in test [1] (measured here: cell number at 48 h, Library stock concentration: 370 uM) it was 113%; in test [1] (setting [8]) it was 97.6% and 86%; in test [1] (measured here: cell number at 48 h, Library stock concentration: 1.111 mM), 112%. Also, the nuclei count, normalised in test [1] (setting [9]) was 98% and 96.4%; in test [1] (measured here: cell number at 48 h, Library stock concentration: 3.33 mM), 102%; in test [1] (measured here: cell number at 48 h, Library stock concentration: 3.333 mM) it was 126%; in test [1] (setting [10]) it was 106% and 92.8% and 127%. For the same compound, the p53-positive nuclei, normalised is -0.0213% (inactive) in test [2] (Library stock concentration: 500 nM); 0.0237% (inactive) in test [2] (Library stock concentration: 1.5 uM); 0.0183% (inactive) in test [2] (Library stock concentration: 4.6 uM); -0.104% (inactive) in test [2] (Library stock concentration: 13.7 uM); -0.0533% (inactive) in test [2] (Library stock concentration: 41 uM); 0.0591% (inactive) and -0.273% (inactive) in test [2] (setting [11]). Moreover, the p53-positive nuclei, normalised in test [2] (Library stock concentration: 123 uM) is -0.176% (inactive); in test [2] (Library stock concentration: 370 uM), -0.136% (inactive); in test [2] (setting [12]), 0.0679% (inactive) and 0.126% (inactive); in test [2] (Library stock concentration: 1.111 mM) it was -0.092% (inactive); in test [2] (setting [13]), -0.0104% (inactive) and 0.232% (inactive); in test [2] (Library stock concentration: 3.33 mM), -0.445% (inactive). Further, the p53-positive nuclei, normalised in test [2] (Library stock concentration: 3.333 mM) is -0.149% (inactive); in test [2] (setting [14]), -0.104% (inactive) and 0.208% (inactive) and -0.0111% (inactive); in test [2] (measured here: p53 positive nuclei at 24 h, Library stock concentration: 500 nM), 0.154%; in test [2] (measured here: p53 positive nuclei at 24 h, Library stock concentration: 1.5 uM) it was -0.0609%; in test [2] (measured here: p53 positive nuclei at 24 h, Library stock concentration: 4.6 uM), -0.00335%; in test [2] (measured here: p53 positive nuclei at 24 h, Library stock concentration: 13.7 uM) it was -0.0575%. Moreover, the p53-positive nuclei, normalised in test [2] (measured here: p53 positive nuclei at 24 h, Library stock concentration: 41 uM) is 0.00542%; in test [2] (setting [15]), -0.0528% and -0.0593%; in test [2] (measured here: p53 positive nuclei at 24 h, Library stock concentration: 123 uM), -0.105%; in test [2] (measured here: p53 positive nuclei at 24 h, Library stock concentration: 370 uM) it was -0.113%; in test [2] (setting [16]) it was -0.0967% and 0.0394%; in test [2] (measured here: p53 positive nuclei at 24 h, Library stock concentration: 1.111 mM) it was -0.104%. In addition, the p53-positive nuclei, normalised in test [2] (setting [17]) is -0.0967% and 0.437%; in test [2] (measured here: p53 positive nuclei at 24 h, Library stock concentration: 3.33 mM) it was 0.0238%; in test [2] (measured here: p53 positive nuclei at 24 h, Library stock concentration: 3.333 mM), -0.165%; in test [2] (setting [18]), -0.00444% and -0.0479% and 0.0019%.
For `CCCCC[C@@](C)(O)/C=C/[C@H]1[C@H](O)CC(=O)[C@@H]1C/C=C\CCCC(=O)O`, the nuclei count, normalised in test [1] (setting [19]) amounted to 101%; in test [1] (setting [20]), 105%. For the same compound, the p53-positive nuclei, normalised was -0.0639% (inactive) in test [2] (concentration not given here) and 0.0947% in test [2] (setting [21]).
